Experimental data published in ChEMBL document CHEMBL1961873, “Compounds: GSK PKIS; Assays: Nanosyn kinase panel” (2012).

What follows are compounds tested against T1, Serine/threonine-protein kinase 4 (Homo sapiens) (UniProt Q13043). Conditions: at 1 µM.
T1 sequence (whole entry): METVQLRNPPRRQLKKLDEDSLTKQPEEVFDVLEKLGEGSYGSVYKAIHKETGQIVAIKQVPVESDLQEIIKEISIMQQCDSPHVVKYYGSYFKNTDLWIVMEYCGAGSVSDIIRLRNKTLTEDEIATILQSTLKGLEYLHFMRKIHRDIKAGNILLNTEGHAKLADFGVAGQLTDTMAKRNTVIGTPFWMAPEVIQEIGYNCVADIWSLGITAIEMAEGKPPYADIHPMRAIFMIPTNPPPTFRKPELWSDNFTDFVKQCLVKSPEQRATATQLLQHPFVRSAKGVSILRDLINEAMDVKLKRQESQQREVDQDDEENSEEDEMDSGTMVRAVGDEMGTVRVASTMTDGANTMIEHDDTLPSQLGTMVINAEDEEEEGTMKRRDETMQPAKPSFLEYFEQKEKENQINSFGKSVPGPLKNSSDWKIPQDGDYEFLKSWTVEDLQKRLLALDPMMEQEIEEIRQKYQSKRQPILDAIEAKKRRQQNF
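Also: mean inhibition of MST1, part of the GSK PKIS dataset.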

Compound | inhibition [%]
CN1CCC(n2cnc(-c3ccc(F)cc3)c2-c2ccnc(N)n2)CC1 | 7.85
NC(=O)c1sc(-n2cnc3ccc(C(F)(F)F)cc32)cc1OCc1ccccc1Br | 3.83
CN(C)CCOc1ccc(-c2nc(-c3ccncc3)c(-c3ccc4c(c3)CC/C4=N\O)[nH]2)cc1 | 6.56
CCCN(CCS(C)(=O)=O)Cc1ccc(-c2ccc3ncnc(Nc4ccc(OCc5cccc(F)c5)c(Cl)c4)c3c2)o1 | 4.13
CCc1nn2ncccc2c1-c1ccnc(NC2CC2)n1 | 3.6
CCNC(=O)O[C@H]1CN[C@H](C#Cc2cc3ncnc(Nc4ccc(OCc5cccc(F)c5)c(Cl)c4)c3s2)C1 | 5.6
CNC(=O)c1cccc(C#Cc2cncnc2Nc2ccc(OCc3cccc(F)c3)c(Cl)c2)c1 | 8.84
CCN1CCC(CC(=O)Nc2n[nH]c3nnc(-c4cccc(F)c4F)cc23)CC1 | 6.13
c1cc(-c2cnn3nc(N4CCOCC4)ccc23)nc(NC2CC2)n1 | 10.3
CS(=O)(=O)CCNCc1coc(-c2ccc3ncnc(Nc4ccc(OCc5ccccc5)cc4)c3c2)c1 | 3.41
COc1ccc(-c2cc3c(N)ncnc3o2)cc1 | -0.96
N#Cc1c(NC(=O)CN2CCOCC2)sc2c1CCCC2 | 8.28
Clc1ccc(-c2nn3ncccc3c2-c2ccnc(Nc3ccccc3)n2)cc1 | 0.46
COc1cc(/C=N/Nc2ncnc3[nH]ncc23)ccc1O | 19.5
CC(C)(CO)CNC(=O)c1ccc2c(c1)/C(=N/Nc1ccc(S(N)(=O)=O)cc1)C(=O)N2 | 80.2
Cc1ccc(O)cc1Nc1ccnc2cc(-c3ccccn3)ccc12 | 8.81
